Here are results for eight molecules from ChEMBL document CHEMBL1961873, “Compounds: GSK PKIS; Assays: Nanosyn kinase panel” (2012).

The structures appear in SMILES notation.

The target in assay [1] is Tyrosine-protein kinase Fer (Homo sapiens) (UniProt P16591). Conditions: at 1 µM.
The target of assay [2] is Tyrosine-protein kinase Fes/Fps (Homo sapiens) (UniProt P07332). Conditions: at 0.1 µM.
For assay [3] the target is unchanged. Conditions: at 1 µM.
For assay [4], the target named is Fibroblast growth factor receptor 1 (Homo sapiens) (UniProt P11362). Conditions: at 0.1 µM.
The target is the same in assay [5]. Conditions: at 1 µM.
Assay [6] has as its target Fibroblast growth factor receptor 2 (Homo sapiens) (UniProt P21802). Conditions: at 0.1 µM.
The target is the same in assay [7]. Conditions: at 1 µM.
For assay [8], the target named is Fibroblast growth factor receptor 3 (Homo sapiens) (UniProt P22607). Conditions: at 0.1 µM.
Chain of Fibroblast growth factor receptor 3 (Homo sapiens) (P22607 23-806 limits assumed): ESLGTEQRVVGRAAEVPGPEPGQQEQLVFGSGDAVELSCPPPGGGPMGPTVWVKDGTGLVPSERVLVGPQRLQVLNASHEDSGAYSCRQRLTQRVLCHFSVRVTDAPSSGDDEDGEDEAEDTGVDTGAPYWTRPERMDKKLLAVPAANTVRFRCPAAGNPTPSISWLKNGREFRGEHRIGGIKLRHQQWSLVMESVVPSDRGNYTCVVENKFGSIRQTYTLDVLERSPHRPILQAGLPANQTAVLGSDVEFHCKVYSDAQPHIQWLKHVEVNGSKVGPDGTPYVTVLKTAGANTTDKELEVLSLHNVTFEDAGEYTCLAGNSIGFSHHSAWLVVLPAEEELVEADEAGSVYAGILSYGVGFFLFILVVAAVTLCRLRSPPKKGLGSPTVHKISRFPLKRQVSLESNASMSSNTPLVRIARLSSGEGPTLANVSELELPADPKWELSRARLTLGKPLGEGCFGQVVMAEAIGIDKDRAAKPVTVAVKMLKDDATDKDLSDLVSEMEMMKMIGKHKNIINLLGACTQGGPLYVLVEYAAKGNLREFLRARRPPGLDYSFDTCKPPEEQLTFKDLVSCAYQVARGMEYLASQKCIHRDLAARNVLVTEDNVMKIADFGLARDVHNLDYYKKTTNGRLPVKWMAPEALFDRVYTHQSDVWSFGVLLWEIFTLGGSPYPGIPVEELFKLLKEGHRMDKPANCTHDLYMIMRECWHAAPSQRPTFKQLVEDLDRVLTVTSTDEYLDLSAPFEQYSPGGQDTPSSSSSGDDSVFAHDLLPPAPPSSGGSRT
For assay [9] the target is unchanged. Conditions: at 1 µM.
Assay [10] addresses Fibroblast growth factor receptor 4 (Homo sapiens) (UniProt P22455). Conditions: at 0.1 µM.
Assay [11] has the same target. Conditions: at 1 µM.
Assay [12] concerns the target Tyrosine-protein kinase Fgr (Homo sapiens) (UniProt P09769). Conditions: at 0.1 µM.
Assay [13] shares this target. Conditions: at 1 µM.
Assay [14] deals with Vascular endothelial growth factor receptor 1 (Homo sapiens) (UniProt P17948). Conditions: at 0.1 µM.
The target is the same in assay [15]. Conditions: at 1 µM.
The target in assay [16] is Receptor-type tyrosine-protein kinase FLT3 (Homo sapiens) (UniProt P36888). Conditions: at 0.1 µM.
The target is the same in assay [17]. Conditions: at 1 µM.
The test system of assay [18] is T1, Receptor-type tyrosine-protein kinase FLT3 (Homo sapiens), P36888 [D835Y].
T1 sequence (whole entry): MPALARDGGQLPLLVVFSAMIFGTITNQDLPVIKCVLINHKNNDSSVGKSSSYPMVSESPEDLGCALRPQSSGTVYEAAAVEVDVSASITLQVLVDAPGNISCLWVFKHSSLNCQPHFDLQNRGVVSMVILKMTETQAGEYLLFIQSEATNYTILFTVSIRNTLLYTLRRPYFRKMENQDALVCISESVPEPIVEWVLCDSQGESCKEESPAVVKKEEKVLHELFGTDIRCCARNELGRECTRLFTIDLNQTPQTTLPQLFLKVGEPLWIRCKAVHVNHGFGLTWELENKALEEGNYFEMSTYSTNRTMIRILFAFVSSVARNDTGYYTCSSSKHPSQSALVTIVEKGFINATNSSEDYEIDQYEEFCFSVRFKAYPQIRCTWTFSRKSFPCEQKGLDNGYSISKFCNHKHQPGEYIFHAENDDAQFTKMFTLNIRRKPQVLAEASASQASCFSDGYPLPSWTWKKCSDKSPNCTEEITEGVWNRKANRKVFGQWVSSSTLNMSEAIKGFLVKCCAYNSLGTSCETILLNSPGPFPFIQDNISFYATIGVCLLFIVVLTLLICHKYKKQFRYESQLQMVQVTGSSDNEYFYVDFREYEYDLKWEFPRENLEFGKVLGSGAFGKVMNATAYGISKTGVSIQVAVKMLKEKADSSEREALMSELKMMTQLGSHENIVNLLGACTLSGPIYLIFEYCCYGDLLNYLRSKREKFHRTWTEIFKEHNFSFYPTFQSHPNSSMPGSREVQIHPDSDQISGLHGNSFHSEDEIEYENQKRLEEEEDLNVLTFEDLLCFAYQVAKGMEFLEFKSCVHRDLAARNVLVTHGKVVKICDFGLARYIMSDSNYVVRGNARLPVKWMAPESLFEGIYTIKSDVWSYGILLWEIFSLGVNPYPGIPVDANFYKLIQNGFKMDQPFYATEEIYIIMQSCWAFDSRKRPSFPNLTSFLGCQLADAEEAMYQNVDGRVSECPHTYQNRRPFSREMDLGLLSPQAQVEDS
Conditions: at 0.1 µM.

Assay [19] deals with Non-receptor tyrosine-protein kinase TYK2 (Homo sapiens) (UniProt P29597). Conditions: at 1 µM.
Chain of Non-receptor tyrosine-protein kinase TYK2 (Homo sapiens) (P29597 whole entry): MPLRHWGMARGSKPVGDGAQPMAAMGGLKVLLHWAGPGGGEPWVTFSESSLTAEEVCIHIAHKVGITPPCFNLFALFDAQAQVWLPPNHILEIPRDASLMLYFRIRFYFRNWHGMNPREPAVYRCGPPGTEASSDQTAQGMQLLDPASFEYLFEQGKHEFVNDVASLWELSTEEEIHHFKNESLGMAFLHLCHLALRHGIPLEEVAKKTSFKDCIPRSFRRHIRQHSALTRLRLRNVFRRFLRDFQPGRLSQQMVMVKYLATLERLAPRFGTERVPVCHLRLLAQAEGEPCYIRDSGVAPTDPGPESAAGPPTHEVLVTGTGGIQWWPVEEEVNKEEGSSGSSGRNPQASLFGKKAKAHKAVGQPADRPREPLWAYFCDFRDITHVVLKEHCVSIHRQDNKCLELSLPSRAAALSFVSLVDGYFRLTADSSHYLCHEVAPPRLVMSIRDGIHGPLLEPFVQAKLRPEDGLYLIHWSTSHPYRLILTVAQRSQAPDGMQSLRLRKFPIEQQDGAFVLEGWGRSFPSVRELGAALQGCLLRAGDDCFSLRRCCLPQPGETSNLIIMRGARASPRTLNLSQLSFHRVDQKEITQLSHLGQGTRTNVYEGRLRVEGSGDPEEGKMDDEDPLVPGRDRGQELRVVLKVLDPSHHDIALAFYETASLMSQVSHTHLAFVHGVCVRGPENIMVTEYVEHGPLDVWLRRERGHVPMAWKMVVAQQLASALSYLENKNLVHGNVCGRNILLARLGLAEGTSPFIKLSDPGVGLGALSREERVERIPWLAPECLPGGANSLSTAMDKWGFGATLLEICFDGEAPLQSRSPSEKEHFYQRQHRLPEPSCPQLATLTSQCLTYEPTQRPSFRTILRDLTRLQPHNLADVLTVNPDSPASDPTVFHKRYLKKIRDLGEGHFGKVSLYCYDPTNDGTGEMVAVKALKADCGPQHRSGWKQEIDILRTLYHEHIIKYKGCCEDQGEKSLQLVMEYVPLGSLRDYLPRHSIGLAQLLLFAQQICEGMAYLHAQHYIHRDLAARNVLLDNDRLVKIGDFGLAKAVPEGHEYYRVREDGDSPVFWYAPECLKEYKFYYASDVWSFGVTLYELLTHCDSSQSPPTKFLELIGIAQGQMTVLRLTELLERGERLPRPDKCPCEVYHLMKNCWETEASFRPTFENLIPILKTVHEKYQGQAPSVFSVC
Assay [20] deals with T2, Tyrosine-protein kinase receptor TYRO3 (Homo sapiens) (UniProt Q06418).
T2 sequence (whole entry): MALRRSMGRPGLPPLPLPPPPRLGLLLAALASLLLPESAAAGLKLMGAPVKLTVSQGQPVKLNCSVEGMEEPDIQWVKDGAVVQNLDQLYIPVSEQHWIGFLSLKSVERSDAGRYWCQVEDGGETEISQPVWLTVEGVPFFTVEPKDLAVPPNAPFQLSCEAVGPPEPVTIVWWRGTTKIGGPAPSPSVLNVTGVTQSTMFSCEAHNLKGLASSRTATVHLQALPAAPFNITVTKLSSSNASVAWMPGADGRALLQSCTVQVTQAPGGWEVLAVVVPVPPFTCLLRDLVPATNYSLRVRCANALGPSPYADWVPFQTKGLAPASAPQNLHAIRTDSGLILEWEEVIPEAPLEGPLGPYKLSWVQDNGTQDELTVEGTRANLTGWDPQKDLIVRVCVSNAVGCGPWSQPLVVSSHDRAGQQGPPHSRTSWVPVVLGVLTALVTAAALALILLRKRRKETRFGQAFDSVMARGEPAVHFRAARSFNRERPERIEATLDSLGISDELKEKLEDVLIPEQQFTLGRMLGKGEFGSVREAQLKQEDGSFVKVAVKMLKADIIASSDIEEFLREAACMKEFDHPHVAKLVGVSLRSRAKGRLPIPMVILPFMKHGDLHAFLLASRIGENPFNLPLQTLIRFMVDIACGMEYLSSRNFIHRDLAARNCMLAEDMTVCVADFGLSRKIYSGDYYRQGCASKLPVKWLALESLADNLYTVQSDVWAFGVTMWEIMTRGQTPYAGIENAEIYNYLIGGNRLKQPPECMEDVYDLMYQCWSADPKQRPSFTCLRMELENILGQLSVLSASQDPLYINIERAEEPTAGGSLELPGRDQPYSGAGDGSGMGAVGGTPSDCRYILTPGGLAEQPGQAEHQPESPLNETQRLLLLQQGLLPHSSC
Conditions: at 0.1 µM.

Chain of Tyrosine-protein kinase Fer (Homo sapiens) (P16591 whole entry, looked up): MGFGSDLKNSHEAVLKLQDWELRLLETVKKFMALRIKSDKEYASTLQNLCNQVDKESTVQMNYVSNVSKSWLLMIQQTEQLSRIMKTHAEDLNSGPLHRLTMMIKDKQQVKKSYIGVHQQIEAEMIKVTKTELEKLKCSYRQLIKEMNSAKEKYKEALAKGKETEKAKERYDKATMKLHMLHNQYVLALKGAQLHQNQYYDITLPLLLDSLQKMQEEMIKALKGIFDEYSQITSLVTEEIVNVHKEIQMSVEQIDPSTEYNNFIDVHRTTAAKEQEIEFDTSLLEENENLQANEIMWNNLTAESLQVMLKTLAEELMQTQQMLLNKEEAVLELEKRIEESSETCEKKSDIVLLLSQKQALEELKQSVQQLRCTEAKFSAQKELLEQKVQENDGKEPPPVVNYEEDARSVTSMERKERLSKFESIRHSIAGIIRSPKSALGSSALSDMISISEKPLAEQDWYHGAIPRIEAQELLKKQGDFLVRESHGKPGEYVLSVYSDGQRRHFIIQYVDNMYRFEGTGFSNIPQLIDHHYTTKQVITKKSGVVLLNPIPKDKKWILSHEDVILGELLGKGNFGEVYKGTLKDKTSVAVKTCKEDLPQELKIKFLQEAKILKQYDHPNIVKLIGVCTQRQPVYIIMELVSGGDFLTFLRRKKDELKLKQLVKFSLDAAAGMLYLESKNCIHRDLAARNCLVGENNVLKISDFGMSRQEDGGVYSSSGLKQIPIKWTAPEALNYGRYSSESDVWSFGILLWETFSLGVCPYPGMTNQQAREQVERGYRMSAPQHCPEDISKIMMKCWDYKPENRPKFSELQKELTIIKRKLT
Chain of Fibroblast growth factor receptor 2 (Homo sapiens) (P21802 22-821 limits assumed): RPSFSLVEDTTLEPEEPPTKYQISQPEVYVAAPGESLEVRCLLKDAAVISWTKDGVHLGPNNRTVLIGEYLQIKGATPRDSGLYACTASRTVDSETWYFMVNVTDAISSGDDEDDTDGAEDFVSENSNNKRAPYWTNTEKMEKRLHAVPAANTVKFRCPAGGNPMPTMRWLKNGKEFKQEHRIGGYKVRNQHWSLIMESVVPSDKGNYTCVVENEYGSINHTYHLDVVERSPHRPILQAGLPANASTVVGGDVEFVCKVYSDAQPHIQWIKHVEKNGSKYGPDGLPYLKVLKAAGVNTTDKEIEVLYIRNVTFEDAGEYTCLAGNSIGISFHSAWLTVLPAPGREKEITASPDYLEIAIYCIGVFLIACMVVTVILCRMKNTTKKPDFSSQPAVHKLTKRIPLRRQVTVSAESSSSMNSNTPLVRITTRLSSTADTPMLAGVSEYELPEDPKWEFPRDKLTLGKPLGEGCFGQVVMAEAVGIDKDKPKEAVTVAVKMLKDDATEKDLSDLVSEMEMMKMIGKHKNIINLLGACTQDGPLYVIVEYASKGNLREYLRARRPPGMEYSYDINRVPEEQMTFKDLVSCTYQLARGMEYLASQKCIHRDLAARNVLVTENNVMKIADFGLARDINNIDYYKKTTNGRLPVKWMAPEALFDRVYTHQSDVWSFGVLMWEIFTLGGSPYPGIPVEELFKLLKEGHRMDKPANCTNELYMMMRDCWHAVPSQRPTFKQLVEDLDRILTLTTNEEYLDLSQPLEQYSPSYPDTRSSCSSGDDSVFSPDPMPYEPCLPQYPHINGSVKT
Chain of Tyrosine-protein kinase Fgr (Homo sapiens) (P09769 2-529 limits assumed): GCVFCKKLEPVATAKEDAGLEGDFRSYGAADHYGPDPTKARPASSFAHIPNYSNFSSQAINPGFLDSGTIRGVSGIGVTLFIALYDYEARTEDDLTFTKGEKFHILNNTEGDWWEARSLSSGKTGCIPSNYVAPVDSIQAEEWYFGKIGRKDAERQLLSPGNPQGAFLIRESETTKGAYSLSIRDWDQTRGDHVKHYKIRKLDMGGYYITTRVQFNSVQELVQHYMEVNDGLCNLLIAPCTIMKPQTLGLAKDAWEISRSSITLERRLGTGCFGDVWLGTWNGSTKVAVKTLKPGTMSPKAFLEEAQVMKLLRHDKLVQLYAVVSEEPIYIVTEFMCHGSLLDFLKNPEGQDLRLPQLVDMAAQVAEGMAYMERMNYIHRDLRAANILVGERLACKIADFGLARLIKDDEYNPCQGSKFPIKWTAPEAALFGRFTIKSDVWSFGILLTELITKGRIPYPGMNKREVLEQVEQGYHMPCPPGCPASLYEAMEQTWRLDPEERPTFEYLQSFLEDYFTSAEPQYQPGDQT
Chain of Tyrosine-protein kinase Fes/Fps (Homo sapiens) (P07332 whole entry): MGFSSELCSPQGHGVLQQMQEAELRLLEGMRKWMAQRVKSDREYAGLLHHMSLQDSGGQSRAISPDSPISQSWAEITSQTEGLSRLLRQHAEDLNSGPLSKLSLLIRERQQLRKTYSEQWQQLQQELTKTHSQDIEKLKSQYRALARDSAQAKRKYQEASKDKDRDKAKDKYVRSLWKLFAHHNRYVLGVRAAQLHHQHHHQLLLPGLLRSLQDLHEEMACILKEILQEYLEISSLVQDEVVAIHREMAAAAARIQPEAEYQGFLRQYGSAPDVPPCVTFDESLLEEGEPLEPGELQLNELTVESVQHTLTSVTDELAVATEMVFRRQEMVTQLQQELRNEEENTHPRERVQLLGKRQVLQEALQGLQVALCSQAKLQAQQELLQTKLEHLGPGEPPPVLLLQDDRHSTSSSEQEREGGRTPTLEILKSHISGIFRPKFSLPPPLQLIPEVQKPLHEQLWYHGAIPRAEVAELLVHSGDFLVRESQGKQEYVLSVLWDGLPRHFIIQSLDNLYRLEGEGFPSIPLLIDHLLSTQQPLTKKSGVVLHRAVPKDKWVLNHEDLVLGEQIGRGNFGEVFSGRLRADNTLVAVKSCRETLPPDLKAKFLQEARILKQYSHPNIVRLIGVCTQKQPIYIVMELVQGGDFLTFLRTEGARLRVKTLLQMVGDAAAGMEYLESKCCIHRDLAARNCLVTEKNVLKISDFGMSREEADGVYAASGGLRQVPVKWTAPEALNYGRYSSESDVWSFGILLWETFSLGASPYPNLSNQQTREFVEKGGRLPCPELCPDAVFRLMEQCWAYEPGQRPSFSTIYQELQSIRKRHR

As usually defined, the inhibition is the drop in the measured response relative to a control, in per cent. For `COc1cc(C=NNc2ncnc3c2cnn3-c2ccccc2)ccc1O`, the inhibition in assay [1] amounted to 4.88%; in assay [2] it was 2.59%; in [3] it was 4.03%; in [4] it was 1.01%; in assay [5] it was 3.72%; in assay [6], 3%. Moreover, the inhibition in [7] was 9.48%; in assay [8] it was 2.91%; in assay [9], 7.58%; in assay [10], 4.25%; in assay [11], 3.32%; in assay [12] it was 12.8%. The inhibition in assay [13] amounted to 49.6%; in assay [14], 3.24%; in [15], 15.1%; in [16], 15.6%; in assay [17] it was 54.6%; in assay [18], 17.7%. Moreover, the figures for the inhibition in assay [19] and in assay [20] were 0.57% and 5.56%, respectively.

For `CCn1c(-c2nonc2N)nc2c(C#CC(C)(C)O)nc(OC[C@@H](N)c3ccccc3)cc21`, the inhibition in assay [1] was 4.88%; in assay [2], -0.53%; in assay [3] it was 5.13%; in assay [4], -3.47%; in assay [5] it was 5.43%; in assay [6] it was -3.01%. Further, the inhibition was 0.85% in assay [7]; -1.33% in assay [8]; -0.5% in assay [9]; 2.3% in assay [10]; 0.19% in assay [11]; 5% in assay [12]. Besides, the inhibition was 10.2% in assay [13]; 5.16% in assay [14]; 33.9% in [15]; -0.98% in assay [16]; -0.75% in assay [17]; -1.79% in [18]. Also, the inhibition in assay [19] is 0.35%; in assay [20], -0.52%.

Take `CC1=C(C(=O)Nc2ccc3[nH]ncc3c2)C(c2ccc(F)cc2)NC(=O)N1` (centres undefined): the inhibition is 2.17% in assay [1]; 0.59% in assay [2]; 0.3% in assay [3]; -0.9% in [4]; 6.58% in assay [5]; 3.51% in assay [6]. Besides, the inhibition in [7] was 18.4%; in assay [8], 4.3%; in assay [9], 14.7%; in assay [10], 1.22%; in [11], 7.73%; in assay [12], 0.15%. Moreover, the inhibition was 0.7% in assay [13]; -0.38% in [14]; 2.35% in [15]; 0.82% in [16]; 0.62% in assay [17]; -0.62% in assay [18]. The inhibition came out at 26.3% in [19] and 1.55% in assay [20].

Regarding `O=C1Nc2ccc(C(=O)c3ccco3)cc2C1=Cc1cc(Cl)c(O)c(Cl)c1`, the inhibition in assay [1] stood at 11.5%; in assay [2], 1.95%; in [3], 2.89%; in assay [4], 3.35%; in [5] it was 8.23%; in assay [6], 6.09%. The inhibition in assay [7] was determined as 25.8%; in [8], 9.26%; in assay [9], 19.1%; in [10], 2.69%; in assay [11] it was 7.04%; in assay [12] it was 2.46%. The inhibition is 11.6% in assay [13]; 1.07% in assay [14]; 4.42% in [15]; 1.69% in assay [16]; 12.7% in [17]; 4.82% in assay [18]. In addition, the inhibition in assay [19] came out at 26.4%; in assay [20] it was 1.96%.

Take `COc1ccc(COc2ccc(Cc3cnc(N)nc3N)cc2OC)cc1`: the inhibition in [1] is 2.33%; in [2], 1.72%; in [3], 2.24%; in assay [4], 1.78%; in assay [5] it was 2.1%; in [6], 1.46%. The inhibition in [7] was 6.83%; in [8], 2.29%; in [9], 0.98%; in assay [10], 3.95%; in assay [11], 3.16%; in [12] it was -0.01%. Further, the inhibition in assay [13] is 4.25%; in assay [14] it was 1.03%; in assay [15] it was 2.11%; in [16], -1.11%; in assay [17], 1.13%; in assay [18], -4.6%. Further, the inhibition in [19] came out at 0.26%; in assay [20] it was 0.79%.

In the case of `Cc1nn(C)c2cc(N(C)c3ccnc(Nc4cccc(S(N)(=O)=O)c4)n3)ccc12`, the inhibition in assay [1] is 35.8%; in [2], 2.04%; in assay [3], 6.14%; in assay [4], -0.21%; in [6], 5.4%; in [7] it was 20.7%. Moreover, the inhibition in assay [8] was 3.96%; in assay [9], 11.4%; in assay [10], -9.61%; in [11] it was 0.29%; in assay [12] it was 14.8%; in assay [13], 48%. For the same molecule, the inhibition in assay [14] turned out to be 2.5%; in assay [15], 30%; in assay [16], 2.69%; in assay [17], 15.4%; in assay [18], 2.72%; in assay [19], 2.39%. For the same molecule, in assay [20], the inhibition was 6.07%.

Consider `COc1cc2ncn(-c3cc(OCc4ccccc4C(F)(F)F)c(C(N)=O)s3)c2cc1OC`, for which the inhibition in [1] is 10.5%; in [2], 2.56%; in [3], 1.4%; in assay [4], -0.93%; in [5] it was 13%; in assay [6], 2.62%. For the same molecule, the inhibition was 20.9% in assay [7]; 6.21% in assay [8]; 18.2% in [9]; -3.31% in [10]; -1.16% in assay [11]; 4.79% in assay [12]. Besides, the inhibition in assay [13] was 14.6%; in assay [14], 1.92%; in [15] it was 9.39%; in assay [16], 0.06%; in assay [17], 9.95%; in [18] it was 9.27%. Besides, the inhibition is -6.76% in assay [19] and 3.15% in assay [20].

For `CS(=O)(=O)CCNCc1ccc(-c2ccc3ncnc(Nc4ccc(OCc5ccccc5)c(Cl)c4)c3c2)o1`, the inhibition in assay [1] is 10.4%; in assay [2] it was 0.53%; in assay [3], 0.08%; in assay [4], 0.78%; in [5], 3.71%; in [6] it was 0.57%. For the same molecule, the inhibition is 5.46% in assay [7]; 2.05% in [8]; 4.98% in [9]; -0.26% in assay [10]; 0.28% in assay [11]; 2.49% in assay [12]. Also, the inhibition in [13] was 11.5%; in [14] it was -0.51%; in assay [15] it was 0.52%; in assay [16] it was 1.48%; in assay [17] it was 2.75%; in assay [18] it was -3.65%. For the same molecule, the inhibition in [19] turned out to be 1.7%; in assay [20], 0.02%.
